The values below come from PubChem BioAssay (Tox21).

Unmarked numbers belong to inactive results. Inconclusive results are not listed. The source made the active and inactive calls. Unless noted, the call rests on the fitted dose curve.

A short description of assay [1]: Nuclear factor erythroid 2-related factor 2/antioxidant responsive element (Nrf2/ARE) small molecule agonists: qHTS cell viability counter screen in human keratinocytes (AID 1919968; active means well fitted curve in the direction sought with a large enough effect in the repeat runs; an effect the other way counts as inactive or inconclusive; further: nearly all actives have a fitted effect of over 55% in size). An outline of the steps: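 Viability counter-screen: KeratinoSens reporter cells, DMSO-delivered compounds, 23 h at 37 C, CellTiter-Fluor fluorescence.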
A short description of assay [2]: Nuclear factor erythroid 2-related factor 2/antioxidant responsive element (Nrf2/ARE) small molecule agonists: luciferase reporter gene qHTS assay in human keratinocytes (AID 1919969). Further: nearly all actives have a fitted effect of over 35% in size.
Assay [3] deals with Gonadotropin-releasing hormone receptor (Homo sapiens) (UniProt P30968). Kind of assay: Human gonadotropin-releasing hormone receptor (GnRHR) small molecule agonists, calcium flux assay in GnRHR-HEK293 cells (AID 1920063). Further: nearly all actives have a fitted effect of over 35% in size. Put shortly: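 Tox21-format agonist screen using human GnRHR-expressing HEK293 cells and a fluorescent calcium dye; kinetic 3-min fluorescence reading after compound addition, 15-point concentration series run in triplicate.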

The target in assay [4] is KiSS-1 receptor (Homo sapiens) (UniProt Q969F8). Briefly: Human kisspeptin (KISS1R) small molecule agonists, calcium flux assay in KISS1R-HEK293 cells (AID 1920064; active means well fitted curve in the direction sought with a large enough effect in the repeat runs; an effect the other way counts as inactive or inconclusive). Put shortly:
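Intracellular calcium mobilization in KISS1R-HEK293 cells was recorded by fluorescence (Ex/Em 480/540) for 3 min following compound addition to cells pre-loaded 1 h with calcium dye.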

Assay [5] can be described thus: G protein-coupled receptor (GPCR) small molecule agonists, calcium flux assay: HEK293 wild type cell line counter screen (AID 1920065). Put shortly: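 In this agonist-mode screen, ATP is the positive control and DMSO the vehicle. Cells grow 18 h before a 1 h dye incubation at 37 C; signal is taken at Ex/Em 480/540 over 3 min.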
Assay [6] in a line: p53 small molecule agonists, cell-based qHTS assay with human liver microsomes (AID 1963577).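 Further: p53 response element beta-lactamase reporter cells with liver microsomes plus NADPH.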 Put shortly: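 HLM-supplemented p53RE-bla reporter assay: 16 h compound exposure at 37 C, microsomes and NADPH each 0.5 mg/mL final, read by fluorescence intensity.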
The nature of assay [7]: p53 small molecule agonists, cell-based qHTS assay with rat liver microsomes (AID 1963578). Put shortly: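 Quantitative HTS of the Tox21 10K library: p53RE-bla cells, rat liver microsomes plus NADPH at 0.5 mg/mL final each, 16 h at 37 C, beta-lactamase fluorescence detection.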
A short description of assay [8]: p53 small molecule agonists, cell-based qHTS assay with human liver microsomes: qHTS cell viability counter screen (AID 1963579). Further: nearly all actives have a fitted effect of over 45% in size. Put shortly:
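Viability of p53RE-bla cells is measured as CellTiter-Glo luminescence following a 16 h, 37 C incubation with compound, liver microsomes from human donors and NADPH.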

The nature of assay [9]: p53 small molecule agonists, cell-based qHTS assay with rat liver microsomes: qHTS cell viability counter screen (AID 1963580). Further: nearly all actives have a fitted effect of over 45% in size. An outline of the steps: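 Viability is assessed in parallel with the p53 reporter read: HCT-116 p53RE-bla cells receive compounds plus rat microsomes and NADPH (0.5 mg/mL final apiece), incubate 16 h at 37 C, and then CellTiter-Glo luminescence is recorded.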

Assay [10] can be described thus: p53 small molecule agonists, cell-based qHTS assay: qHTS cell viability counter screen (AID 1963581). Further: nearly all actives have a fitted effect of over 45% in size. An outline of the steps:
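Compounds are pinned onto HCT-116 p53RE-bla cells and left 16 h at 37 C. Following the reporter FRET read, ATP is quantified by CellTiter-Glo luminescence after 30 min at room temperature.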

A short description of assay [11]: p53 small molecule agonists, cell-based qHTS assay (AID 1963582; active means well fitted activation curve with a large enough effect in the signal ratio in the repeat runs, not every such curve was filed as active; the % refers to the signal ratio). Put shortly:
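Agonist activity was scored from beta-lactamase FRET fluorescence in p53RE-bla cells treated 16 h at 37 C with compounds in DMSO, substrate incubation being 2 h at room temperature.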

For assay [12], the target named is 5-hydroxytryptamine receptor 2A (Homo sapiens) (UniProt P28223). Briefly: 5-hydroxytryptamine receptor 2A (HTR2A) small molecule antagonists, cell-based qHTS assay (AID 1963586). Further: nearly all actives have a fitted effect of over 45% in size. Put shortly:
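Antagonist-mode intracellular calcium assay: DOI (4 nM) added after 5 min compound pre-incubation at room temperature to dye-loaded HTR2A-CHO cells. Fluorescence followed for 3 min, sampled every second.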

The target is the same in assay [13]. Kind of assay: 5-hydroxytryptamine receptor 2A (HTR2A) small molecule agonists, cell-based qHTS assay (AID 1963587). Further: nearly all actives have a fitted effect of over 30% in size. Put shortly: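 CHO cells stably expressing human HTR2A, plated 18 h, loaded with calcium dye 1 h at 37 C. Agonist mode: compounds added and intracellular calcium fluorescence recorded kinetically for 2 min at 1 sec intervals.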
The target of assay [14] is Muscarinic acetylcholine receptor M1 (Homo sapiens) (UniProt P11229). Briefly: Cholinergic receptor muscarinic 1 (CHRM1) small molecule antagonists, cell-based qHTS assay (AID 1963588). Further: nearly all actives have a fitted effect of over 40% in size. Put shortly: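 CHRM1-CHO calcium-flux assay, antagonist mode. Cells were seeded 18 h, dye-loaded 1 h at 37 C and given compound for 5 min at RT, then acetylcholine was added at 50nM. FDSS fluorescence was read 3 min; 15 concentrations, three runs.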

The nature of assay [15]: cAMP Responsive Elements (CRE) small molecule agonists, cell-based qHTS assay (AID 1963590). Put shortly: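 FRET-based beta-lactamase readout (LiveBLAzer B/G, 2 h RT) quantified CRE activation in HEK 293T CRE-bla cells after 3 h treatment with DMSO-dissolved compounds.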
Assay [16] deals with Beta-2 adrenergic receptor (Homo sapiens) (UniProt P07550). Briefly: Adrenergic beta2 receptor (ADRB2) small molecule antagonists, cell-based qHTS assay (AID 1963592). Further: series mostly up to about 92 µM; nearly all actives have a fitted effect of over 50% in size. An outline of the steps:
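Cells (CHO, stable ADRB2 overexpression) incubated 18-20hr at 37C; compounds added from DMSO; agonist mix (1nM isoproterenol, 100uM IBMX, 25uM Ro-20-1724) added; 0.5hr RT; d2-cAMP and anti-cAMP-cryptate added; 1hr RT; 665/615 nm read.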

Assay [17] addresses D(2) dopamine receptor (Homo sapiens) (UniProt P14416). Kind of assay: Dopamine D2 receptor (DRD2) small molecule antagonists, cell-based qHTS assay (AID 1963595; active means well fitted inhibition curve with a large enough effect in the signal ratio in the repeat runs, with a control signal flat; the % refers to the signal ratio). An outline of the steps:
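In this cell-based antagonist screen, compounds act for 10 min at room temperature before a 30 min challenge with 12 nM quinpirole and 200 nM NKH477. cAMP is quantified by HTRF competition in DRD2-HEK293 cells containing 0.1 mM Ro20-1724.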

For assay [18], the target named is Muscarinic acetylcholine receptor M1 (Homo sapiens) (UniProt P11229). Kind of assay: Cholinergic receptor muscarinic 1 (CHRM1) small molecule agonists, cell-based qHTS assay (AID 1963589). Further: nearly all actives have a fitted effect of over 35% in size. Further: potency means the concentration at half of the fitted maximal effect. Put shortly: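 Stable CHRM1-CHO cells (human receptor) were incubated 18 h, dye-loaded for 1 h at 37 C and exposed to test compounds for agonist activity, with calcium-dependent fluorescence followed kinetically.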

Assay [19] in a line: cAMP Responsive Elements (CRE) small molecule antagonists, cell-based qHTS assay (AID 1963591; active means well fitted inhibition curve with a large enough effect in the signal ratio in the repeat runs, not every such curve was filed as active; the % refers to the signal ratio). An outline of the steps: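 qHTS in CRE-bla HEK 293T cells: compound in DMSO, then 0.25 uM NKH477 (final), 3 h at 37 °C/5% CO2; beta-lactamase FRET read-out after 2 h substrate incubation.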
For assay [20], the target named is D(2) dopamine receptor (Homo sapiens) (UniProt P14416). Kind of assay: Dopamine D2 receptor (DRD2) small molecule agonists, cell-based qHTS assay (AID 1963594). Further: nearly all actives have a fitted effect of over 35% in size. Put shortly:
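HEK293 cells stably expressing human DRD2, pre-treated with PDE inhibitor Ro20-1724 (0.1 mM final) and compound 10 min at room temperature, then stimulated with NKH477 (200nM […]) for 30 min. cAMP read by HTRF (665/620 nm).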

KiSS-1 receptor (Homo sapiens), sequence (Q969F8 whole entry, looked up): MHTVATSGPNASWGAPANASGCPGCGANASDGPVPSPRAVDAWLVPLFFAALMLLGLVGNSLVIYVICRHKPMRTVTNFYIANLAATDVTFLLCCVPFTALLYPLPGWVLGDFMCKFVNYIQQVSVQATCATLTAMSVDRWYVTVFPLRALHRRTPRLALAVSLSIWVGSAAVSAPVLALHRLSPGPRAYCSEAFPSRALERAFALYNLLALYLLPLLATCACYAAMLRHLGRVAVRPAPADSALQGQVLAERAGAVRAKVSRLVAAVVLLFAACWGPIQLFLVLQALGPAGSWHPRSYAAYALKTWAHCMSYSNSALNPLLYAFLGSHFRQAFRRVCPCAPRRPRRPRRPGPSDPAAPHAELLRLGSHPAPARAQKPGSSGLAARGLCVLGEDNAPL
Beta-2 adrenergic receptor (Homo sapiens), sequence (P07550 whole entry, looked up): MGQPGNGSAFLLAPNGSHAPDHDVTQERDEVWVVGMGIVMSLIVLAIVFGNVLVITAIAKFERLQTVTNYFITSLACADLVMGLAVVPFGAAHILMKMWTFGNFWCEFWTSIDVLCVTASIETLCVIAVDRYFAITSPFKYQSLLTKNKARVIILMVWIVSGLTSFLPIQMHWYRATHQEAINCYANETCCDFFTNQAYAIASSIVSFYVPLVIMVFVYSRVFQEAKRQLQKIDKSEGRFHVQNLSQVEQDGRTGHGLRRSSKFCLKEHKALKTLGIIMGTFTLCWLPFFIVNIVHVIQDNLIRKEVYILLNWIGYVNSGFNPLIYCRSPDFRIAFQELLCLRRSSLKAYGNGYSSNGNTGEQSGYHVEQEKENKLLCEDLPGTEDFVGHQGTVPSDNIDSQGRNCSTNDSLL
D(2) dopamine receptor (Homo sapiens), sequence (P14416 whole entry, looked up): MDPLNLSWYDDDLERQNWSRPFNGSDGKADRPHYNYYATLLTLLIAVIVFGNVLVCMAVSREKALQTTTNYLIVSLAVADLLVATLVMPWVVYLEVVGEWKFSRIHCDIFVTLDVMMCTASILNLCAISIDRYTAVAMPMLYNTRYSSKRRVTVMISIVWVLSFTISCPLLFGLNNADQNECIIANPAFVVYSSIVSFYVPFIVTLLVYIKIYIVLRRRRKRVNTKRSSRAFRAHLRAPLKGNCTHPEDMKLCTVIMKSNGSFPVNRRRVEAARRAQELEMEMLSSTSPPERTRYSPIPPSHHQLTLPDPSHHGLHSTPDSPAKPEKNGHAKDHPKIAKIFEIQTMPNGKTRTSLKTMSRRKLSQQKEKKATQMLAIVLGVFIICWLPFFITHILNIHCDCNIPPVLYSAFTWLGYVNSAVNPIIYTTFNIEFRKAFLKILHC
Muscarinic acetylcholine receptor M1 (Homo sapiens), sequence (P11229 whole entry, looked up): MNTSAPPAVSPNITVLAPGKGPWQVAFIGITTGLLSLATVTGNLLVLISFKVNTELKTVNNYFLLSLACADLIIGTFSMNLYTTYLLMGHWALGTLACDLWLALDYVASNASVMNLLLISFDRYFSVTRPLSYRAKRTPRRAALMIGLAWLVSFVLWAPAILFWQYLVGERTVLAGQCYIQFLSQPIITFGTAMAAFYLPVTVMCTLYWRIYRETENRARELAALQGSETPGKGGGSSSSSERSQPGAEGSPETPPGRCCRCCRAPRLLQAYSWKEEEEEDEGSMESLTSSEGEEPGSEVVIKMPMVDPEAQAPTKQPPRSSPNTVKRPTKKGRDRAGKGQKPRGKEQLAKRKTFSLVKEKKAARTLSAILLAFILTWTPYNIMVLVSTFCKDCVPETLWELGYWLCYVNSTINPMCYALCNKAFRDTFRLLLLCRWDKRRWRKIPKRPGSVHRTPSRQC
Gonadotropin-releasing hormone receptor (Homo sapiens), sequence (P30968 whole entry, looked up): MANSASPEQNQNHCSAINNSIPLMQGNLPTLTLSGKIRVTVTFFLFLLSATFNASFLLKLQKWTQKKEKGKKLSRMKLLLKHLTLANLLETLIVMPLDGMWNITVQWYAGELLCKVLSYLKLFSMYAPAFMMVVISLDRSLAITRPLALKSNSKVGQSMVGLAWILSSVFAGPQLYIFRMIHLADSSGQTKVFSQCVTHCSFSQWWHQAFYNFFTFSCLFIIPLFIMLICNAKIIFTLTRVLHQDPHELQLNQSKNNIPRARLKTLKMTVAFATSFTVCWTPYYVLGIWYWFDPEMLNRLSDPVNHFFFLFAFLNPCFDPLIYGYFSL
5-hydroxytryptamine receptor 2A (Homo sapiens), sequence (P28223 whole entry, looked up): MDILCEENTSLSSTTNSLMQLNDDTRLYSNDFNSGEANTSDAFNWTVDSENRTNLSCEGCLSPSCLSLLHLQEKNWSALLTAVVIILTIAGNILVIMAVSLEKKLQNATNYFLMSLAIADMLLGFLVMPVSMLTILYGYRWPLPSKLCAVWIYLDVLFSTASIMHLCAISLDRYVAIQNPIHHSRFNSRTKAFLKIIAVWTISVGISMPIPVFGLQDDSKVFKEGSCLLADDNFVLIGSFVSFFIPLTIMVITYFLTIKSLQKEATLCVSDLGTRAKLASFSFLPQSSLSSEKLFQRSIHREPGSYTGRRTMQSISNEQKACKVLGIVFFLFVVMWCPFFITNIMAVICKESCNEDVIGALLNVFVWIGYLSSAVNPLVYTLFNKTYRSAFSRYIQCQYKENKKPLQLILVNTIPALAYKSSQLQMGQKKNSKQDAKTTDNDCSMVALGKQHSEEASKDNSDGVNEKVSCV

As to `SCCCCCCCCS`, the Potency result in assay [1], in assay [2], in assay [3], in assay [6], in assay [7] and in [8] was “inactive” throughout. For the same compound, the Potency result in assay [9], in assay [10], in assay [11], in assay [12], in assay [13] and in assay [14] was “inactive” throughout. The Potency result in [15], in assay [16] and in assay [17] was “inactive” each time. Also, the outcome in [4] and in assay [5] was inactive.

As for `Nc1c(Cl)cc(Cl)cc1Cl`, the Potency entry in assay [1], in assay [2], in assay [3], in assay [6], in [7] and in [8] was “inactive” in each case. Moreover, the Potency result in assay [9], in [10], in assay [11], in assay [12], in [13] and in assay [15] was “inactive” in each case. Moreover, the Potency result in assay [19], in assay [16], in assay [20] and in assay [17] was “inactive” in each case. For the same compound, the outcome in assay [4] and in assay [5] was inactive. Besides, in assay [18], the Potency was 8.58 µM (active).

With `c1cc[nH]c1`, the Potency result in [1], in [2], in assay [3], in assay [6], in assay [7] and in assay [8] was “inactive” in each case. Also, the Potency result in assay [9], in assay [10], in assay [11], in [12], in [13] and in [18] was “inactive” each time. The Potency entry in assay [15], in [19], in [20] and in assay [17] was “inactive” throughout. The result in assay [4] and in assay [5] was inactive.

For `Cc1ccc(Cl)cc1Cl`, the Potency entry in [1], in [2], in assay [3], in assay [6], in assay [7] and in assay [8] was “inactive” throughout. The Potency result in assay [9], in [10], in assay [11], in assay [12], in [13] and in assay [18] was “inactive” each time. The Potency entry in [15], in assay [19], in assay [16], in assay [20] and in assay [17] was “inactive” in each case. Also, the outcome in [4] and in [5] was inactive.

On to `C[C@H](N)C(=O)N[C@@H](C)C(=O)NC1[C@H]2CN(c3nc4c(cc3F)c(=O)c(C(=O)O)cn4-c3ccc(F)cc3F)C[C@@H]12` (stereo partly drawn), for which the Potency entry in assay [1], in assay [2], in assay [3], in assay [6], in assay [7] and in [8] was “inactive” each time. Also, the Potency result in assay [9], in [10], in [11], in [12], in assay [13] and in [14] was “inactive” in each case. Also, the Potency entry in assay [16], in [20] and in assay [17] was “inactive” throughout. For the same compound, the result in assay [4] and in assay [5] was inactive.

`Cc1ccc(/C=N/n2c(-c3ccccc3)csc2=S)cc1`: the Potency result in [1], in assay [2], in assay [3], in assay [6], in [7] and in [8] was “inactive” in each case. The Potency result in [9], in [10], in assay [11], in assay [12], in assay [13] and in assay [18] was “inactive” in each case. Further, the Potency result in assay [15], in assay [19], in assay [16], in assay [20] and in [17] was “inactive” in each case. Besides, the result in assay [4] and in assay [5] was inactive.

As to `COc1ccc(-n2nc(CCC(=O)N(C)O)cc2-c2ccc(Cl)cc2)cc1`, the Potency entry in [1], in assay [2], in assay [3], in [6], in assay [7] and in assay [8] was “inactive” throughout. For the same compound, the Potency result in assay [9], in [10], in [11], in [12], in [13] and in assay [18] was “inactive” in each case. Also, the Potency entry in assay [19], in [16], in assay [20] and in assay [17] was “inactive” each time. Further, the outcome in assay [4] and in [5] was inactive.

As to `CC(C)(c1ccc(Oc2ccc3c(c2)C(=O)OC3=O)cc1)c1ccc(Oc2ccc3c(c2)C(=O)OC3=O)cc1`, the Potency result in assay [1], in assay [2], in assay [3], in assay [6], in [7] and in assay [8] was “inactive” each time. Also, the Potency result in assay [9], in assay [10], in assay [11], in [12], in [13] and in assay [15] was “inactive” each time. The Potency entry in assay [19], in [16], in assay [20] and in [17] was “inactive” in each case. In addition, the result in assay [4] and in [5] was inactive.

For the compound `Cc1cccc(C)c1NC(=O)c1ccccc1C(=O)O`, the Potency entry in assay [1], in [2], in [3], in assay [6], in assay [7] and in [8] was “inactive” in each case. The Potency entry in [9], in assay [10], in assay [11], in assay [12], in [13] and in [18] was “inactive” in each case. The Potency entry in [15], in assay [19], in [16] and in assay [17] was “inactive” in each case. The outcome in [4] and in assay [5] was inactive.

Take `CC(C)(Oc1ccc(Cl)cc1)C(=O)OCCCOC(=O)C(C)(C)Oc1ccc(Cl)cc1`: the Potency entry in assay [1], in assay [2], in [3], in assay [6], in assay [7] and in [8] was “inactive” in each case. Further, the Potency entry in assay [9], in assay [10], in assay [11], in assay [12], in assay [13] and in [18] was “inactive” each time. The Potency result in [15], in assay [16] and in assay [20] was “inactive” each time. In addition, the result in assay [4] and in assay [5] was inactive.

In the case of `CCN(CC)CCOc1ccc(Cc2ccccc2)cc1`, the Potency entry in assay [1], in assay [2], in assay [3], in [6], in assay [7] and in assay [8] was “inactive” each time. The Potency result in [9], in [10], in assay [11], in assay [12], in assay [13] and in [18] was “inactive” each time. In addition, the Potency entry in [15], in assay [19], in assay [16] and in [20] was “inactive” throughout. Further, the outcome in assay [4] and in [5] was inactive.
